In PubChem BioAssay (NCATS) one finds Potency and outcome data, which are given here for eleven molecules.

Test [1] is described as follows: P-glycoprotein substrates identified in KB-8-5-11 adenocarcinoma cell line, qHTS therapeutic library screen (AID 1346987). Further: nearly all actives have a fitted effect of over 65% in size. An outline of the steps: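 Luminescence from CellTiter-Glo, read 5 min after addition, quantified survival of KB-8-5-11 (P-gp-overexpressing) cells exposed to compounds for 72 h. AC50 was derived from concentration-response curves.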
In general terms: qHTS replaces the single test concentration by a dilution series.

Test [2] in a line: Natriuretic polypeptide receptor (hNpr1) antagonism - Pilot counterscreen GloSensor control cell line (AID 1347045; calls by dose curve; further: potency means the concentration at half of the fitted maximal effect). An outline of the steps: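 Cells were first seeded and incubated overnight at 37C, then loaded with 2% GloSensor substrate for 2 h. Compounds were added for 30 min at room temperature, followed by a baseline read, 50 uM SNP and a final read after 20 min.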
On the technique in general: The purpose of a counterscreen is to sort out artefacts and off-target activity.

For test [3], the target named is Atrial natriuretic peptide receptor 1 (Homo sapiens) (UniProt P16066). Nature of the test: Natriuretic polypeptide receptor (hNpr1) antagonism - Pilot screen (AID 1347049; calls by dose curve;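 further: HEK293 cells with hNpr1 and GloSensor cGMP luciferase stimulated by 0.1 nM hNppA; agonist-evoked cGMP luminescence read 20 min after hNppA addition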; further: potency means the concentration at half of the fitted maximal effect). The gist of the method:
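Cells expressing receptor plus cGMP biosensor are seeded and incubated overnight at 37C, then loaded with GloSensor reagent (2% final) at room temperature for 2 h. Library compounds go on for 30 min. A pre-read precedes agonist (hNppA, 0.1 nM final) and a 20-min readout.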

In test [4] the target is Atrial natriuretic peptide receptor 2 (Homo sapiens) (UniProt P20594). The test can be described thus: Natriuretic polypeptide receptor (hNpr2) antagonism - Pilot subtype selectivity assay (AID 1347050; calls by dose curve; further: potency means the concentration at half of the fitted maximal effect). An outline of the steps:
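Read-out: GloSensor luminescence (CCD imager), baseline vs post-stimulation. HEK293 cells expressing hNpr2; compounds pre-incubated 30-50 min at ambient temperature; hNppC 1 nM final, 20 min.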

Test [5] is described as follows: NS1 protein of Zika virus - qHTS assay to identify small molecule inhibitors in human HEK 293 cells (AID 1347053). Further: series mostly up to about 46 µM; nearly all actives have a fitted effect of over 55% in size. An outline of the steps:
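In this cell-based screen, HEK 293 cultures received compound for one hour before Zika MR766 at MOI = 0.5. NS1 was quantified 24 hours later by TR-FRET, normalized to virus-free wells and infected wells.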

Test [6] deals with T1, Tyrosine-protein phosphatase non-receptor type substrate 1 (Homo sapiens) + Leukocyte surface antigen CD47 (Homo sapiens) (UniProt P78324+Q08722). The test can be described thus: CD47-SIRPalpha protein protein interaction - LANCE assay qHTS validation (AID 1347057; active means well fitted curve in the direction sought with a large enough effect in the signal ratio, with a control signal flat, not every such curve was filed as active; the % refers to the signal ratio; further: series mostly up to about 38 µM). The gist of the method:
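Inhibition of soluble CD47/SIRPalpha ectodomain association by titrated compounds, measured as 665/615 nm time-resolved FRET ratio after sequential 30 min room-temperature incubations.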

Test [7] concerns the target T1, Tyrosine-protein phosphatase non-receptor type substrate 1 (Homo sapiens) + Leukocyte surface antigen CD47 (Homo sapiens). Nature of the test: CD47-SIRPalpha protein protein interaction - HTRF assay qHTS validation (AID 1347058; active means well fitted curve in the direction sought with a large enough effect in the signal ratio, not every such curve was filed as active; the % refers to the signal ratio; further: series mostly up to about 38 µM). The gist of the method:
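Soluble extracellular domains (6His-CD47, Avi-tag-biotinylated SIRPalpha) in PBS pH 7.4 with 0.05% IGEPAL CA-630. Compounds were preincubated 30 min at RT with CD47 and anti-His-Eu, then SIRPalpha and SAV-XL665 were added. TR-FRET 665/615 ratio.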
In general terms: TR-FRET usually uses a lanthanide donor and a delayed reading to cut background.

For test [8] the target is unchanged. Nature of the test: CD47-SIRPalpha protein protein interaction - Alpha assay qHTS validation (AID 1347059).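 Further: bead proximity luminescence from CD47 binding SIRPalpha after compound preincubation with SIRPalpha.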 An outline of the steps:
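In PBS (pH 7.4) with 0.05% IGEPAL CA-630, compound is preincubated with biotin-Avi-SIRPalpha ectodomain before His-CD47 ectodomain and affinity beads are added. Light-protected room-temperature incubations; AlphaScreen readout.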

The target of test [9] is Parathyroid hormone/parathyroid hormone-related peptide receptor (Homo sapiens) (UniProt Q03431). The test can be described thus: qHTS for PTHR1 Agonists: Optimization Screen against the NCGC LOPAC library (AID 1347079).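 Further: GloSensor cAMP luminescence in HEK-293 GP2 cells expressing human PTHR1 with IBMX.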 The gist of the method: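 HEK-293 GP2 cells, PTHR1 + GloSensor cAMP; 3000 cells/well, o/n. Luciferin + IBMX 0.5mM each (stock), 1 hr 37C. Cpd titration, 1 hr 37C. Lum after 15 min RT. Ctrl M-PTH(1-15) top 10uM.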
Parathyroid hormone/parathyroid hormone-related peptide receptor (Homo sapiens), sequence (Q03431 whole entry, looked up): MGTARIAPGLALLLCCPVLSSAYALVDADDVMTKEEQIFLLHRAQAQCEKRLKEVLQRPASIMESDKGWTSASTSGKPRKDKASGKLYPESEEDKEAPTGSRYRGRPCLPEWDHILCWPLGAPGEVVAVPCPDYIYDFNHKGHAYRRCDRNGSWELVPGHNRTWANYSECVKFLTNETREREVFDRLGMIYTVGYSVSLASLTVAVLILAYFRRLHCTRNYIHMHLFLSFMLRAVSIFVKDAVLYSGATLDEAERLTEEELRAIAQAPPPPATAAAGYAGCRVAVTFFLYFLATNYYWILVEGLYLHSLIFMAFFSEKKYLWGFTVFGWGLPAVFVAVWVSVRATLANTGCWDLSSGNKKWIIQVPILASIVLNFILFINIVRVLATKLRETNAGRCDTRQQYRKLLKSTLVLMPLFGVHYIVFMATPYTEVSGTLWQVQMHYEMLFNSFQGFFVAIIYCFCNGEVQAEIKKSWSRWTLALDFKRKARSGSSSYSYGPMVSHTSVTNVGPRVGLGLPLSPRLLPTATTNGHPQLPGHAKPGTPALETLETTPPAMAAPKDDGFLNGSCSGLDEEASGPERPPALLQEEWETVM

Test [10] can be described thus: qHTS of pediatric cancer cell lines to identify multiple opportunities for drug repurposing: Primary screen for TC32 cells (AID 1347089). Further: nearly all actives have a fitted effect of over 60% in size. The gist of the method: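 Luminescent CellTiter-Glo read-out of metabolically active TC32 cells after 48 h compound exposure. Primary: MIPE 11-point, 0.78 nM–46 µM; NPC 8-point, 0.59 nM–46 µM. Confirmatory: 11-point dilutions.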

Test [11] can be described thus: qHTS of pediatric cancer cell lines to identify multiple opportunities for drug repurposing: Primary screen for DAOY cells (AID 1347090). Further: series mostly up to about 46 µM; nearly all actives have a fitted effect of over 55% in size. The gist of the method: (§1)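 Eight- or eleven-point concentration series, 48 h treatment at 37 degrees C in growth media; readout CellTiter-Glo luminescence. Potency and efficacy were taken from the concentration-response curves.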

A short description of test [12]: qHTS of pediatric cancer cell lines to identify multiple opportunities for drug repurposing: Primary screen for SJ-GBM2 cells (AID 1347091). An outline of the steps:
as §1

Test [13] can be described thus: qHTS of pediatric cancer cell lines to identify multiple opportunities for drug repurposing: Primary screen for A673 cells (AID 1347092). Further: nearly all actives have a fitted effect of over 45% in size. An outline of the steps:
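A673 cells (500-1,000 cells/well in growth media) were pre-incubated 5 h at 37 degrees C, then exposed to compounds for 48 h. Viability was read as CellTiter-Glo luminescence; concentration-response curves came directly from the primary screen.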

The nature of test [14]: qHTS of pediatric cancer cell lines to identify multiple opportunities for drug repurposing: Primary screen for SK-N-MC cells (AID 1347093). Further: series mostly up to about 46 µM. The gist of the method:
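Metabolically active cells were quantified by ATP-dependent luminescence (CellTiter-Glo, 15 min at room temperature) following 48 h treatment. Cells had been plated at 500-1,000 per well and settled for 5 h beforehand.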

Test [15] is described as follows: qHTS of pediatric cancer cell lines to identify multiple opportunities for drug repurposing: Primary screen for BT-37 cells (AID 1347094). Further: series mostly up to about 57 µM. The gist of the method: (§2)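 500-1,000 cells/well; 5 h pre-incubation 37 °C/5% CO2; compound pinned; 48 h; CellTiter-Glo, 15 min RT; luminescence. MIPE 11-pt from 0.78 nM, NPC 8-pt from 0.59 nM final. Bortezomib 2.3 µM final as positive control.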

A short description of test [16]: qHTS of pediatric cancer cell lines to identify multiple opportunities for drug repurposing: Primary screen for NB-EBc1 cells (AID 1347095). The gist of the method:
as §2

Test [17] can be described thus: qHTS of pediatric cancer cell lines to identify multiple opportunities for drug repurposing: Primary screen for U-2 OS cells (AID 1347096). Further: nearly all actives have a fitted effect of over 50% in size. An outline of the steps: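 Cells (500-1,000/well) in growth media were settled 5 h at 37 degrees C, then given compounds for 48 h. Viability was read as CellTiter-Glo luminescence. Primary runs used MIPE at 11 points (0.78 nM-46 µM) and NPC at 8 points (0.59 nM-46 µM); follow-ups used 11 points.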

Test [18] can be described thus: qHTS of pediatric cancer cell lines to identify multiple opportunities for drug repurposing: Primary screen for Saos-2 cells (AID 1347097). Further: nearly all actives have a fitted effect of over 40% in size. The gist of the method: as §2
A short description of test [19]: qHTS of pediatric cancer cell lines to identify multiple opportunities for drug repurposing: Primary screen for SK-N-SH cells (AID 1347098).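 Further: DMSO served as neutral control and bortezomib at 2.3 µM as positive control; nearly all actives have a fitted effect of over 65% in size.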 The gist of the method: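 Cells (500-1,000/well) rested 5 h, then received compounds for 48 h; metabolically active cells were measured by CellTiter-Glo luminescence. Final concentrations spanned up to 46 µM (MIPE, 11-point) or 0.59 nM-46 µM (NPC, 8-point) in primary screens, 11-point in follow-ups.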

The nature of test [20]: qHTS of pediatric cancer cell lines to identify multiple opportunities for drug repurposing: Primary screen for NB1643 cells (AID 1347099). Further: nearly all actives have a fitted effect of over 50% in size. An outline of the steps: as §2

The structures appear in SMILES notation. Unmarked numbers belong to inactive results. Inconclusive results are not listed. Calls of active or inactive are those of the source. Unless noted, the call rests on the fitted dose curve; in most records, active means well fitted curve in the direction sought with a large enough effect; inconclusive means small, poorly fitted or top-dose-only effect, or another doubt; inactive means no such curve, though single readings can be large; an effect the other way counts as inactive or inconclusive. Where a SMILES comes first, the peptide text is derived from it. [ ]: non-standard residue; d: D form. pGlu = O=C1CC[C@@H](C(=O)O)N1; Thz = O=C(O)[C@@H]1CSCN1

Atrial natriuretic peptide receptor 1 (Homo sapiens), sequence (P16066 whole entry, looked up): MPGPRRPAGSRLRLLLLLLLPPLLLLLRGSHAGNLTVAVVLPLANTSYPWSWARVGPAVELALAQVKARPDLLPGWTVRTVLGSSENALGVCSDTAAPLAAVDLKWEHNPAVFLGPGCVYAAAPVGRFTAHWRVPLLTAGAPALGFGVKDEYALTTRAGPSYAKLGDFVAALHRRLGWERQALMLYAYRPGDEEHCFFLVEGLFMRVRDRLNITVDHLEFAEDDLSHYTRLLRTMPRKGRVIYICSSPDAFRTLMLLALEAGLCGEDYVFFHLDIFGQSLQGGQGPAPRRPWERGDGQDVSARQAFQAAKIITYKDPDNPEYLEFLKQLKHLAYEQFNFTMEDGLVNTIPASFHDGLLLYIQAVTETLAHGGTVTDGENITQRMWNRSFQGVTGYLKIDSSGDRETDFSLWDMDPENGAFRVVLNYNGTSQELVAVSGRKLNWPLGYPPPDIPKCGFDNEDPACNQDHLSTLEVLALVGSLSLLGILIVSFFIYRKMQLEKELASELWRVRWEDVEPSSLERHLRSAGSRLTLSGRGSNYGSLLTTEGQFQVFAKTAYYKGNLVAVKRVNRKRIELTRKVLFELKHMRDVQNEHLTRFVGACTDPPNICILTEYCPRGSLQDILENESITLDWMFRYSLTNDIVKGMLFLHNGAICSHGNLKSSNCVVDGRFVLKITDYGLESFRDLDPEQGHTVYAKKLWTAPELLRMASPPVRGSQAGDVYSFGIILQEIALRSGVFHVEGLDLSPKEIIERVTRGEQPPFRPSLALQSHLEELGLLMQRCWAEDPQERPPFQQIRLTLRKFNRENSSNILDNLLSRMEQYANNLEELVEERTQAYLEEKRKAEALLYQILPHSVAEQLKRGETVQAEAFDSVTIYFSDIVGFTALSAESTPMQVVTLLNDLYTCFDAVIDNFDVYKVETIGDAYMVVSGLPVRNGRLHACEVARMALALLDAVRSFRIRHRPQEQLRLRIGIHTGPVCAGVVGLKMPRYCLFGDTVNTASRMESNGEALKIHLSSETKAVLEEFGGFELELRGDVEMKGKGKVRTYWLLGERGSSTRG
Atrial natriuretic peptide receptor 2 (Homo sapiens), sequence (P20594 whole entry, looked up): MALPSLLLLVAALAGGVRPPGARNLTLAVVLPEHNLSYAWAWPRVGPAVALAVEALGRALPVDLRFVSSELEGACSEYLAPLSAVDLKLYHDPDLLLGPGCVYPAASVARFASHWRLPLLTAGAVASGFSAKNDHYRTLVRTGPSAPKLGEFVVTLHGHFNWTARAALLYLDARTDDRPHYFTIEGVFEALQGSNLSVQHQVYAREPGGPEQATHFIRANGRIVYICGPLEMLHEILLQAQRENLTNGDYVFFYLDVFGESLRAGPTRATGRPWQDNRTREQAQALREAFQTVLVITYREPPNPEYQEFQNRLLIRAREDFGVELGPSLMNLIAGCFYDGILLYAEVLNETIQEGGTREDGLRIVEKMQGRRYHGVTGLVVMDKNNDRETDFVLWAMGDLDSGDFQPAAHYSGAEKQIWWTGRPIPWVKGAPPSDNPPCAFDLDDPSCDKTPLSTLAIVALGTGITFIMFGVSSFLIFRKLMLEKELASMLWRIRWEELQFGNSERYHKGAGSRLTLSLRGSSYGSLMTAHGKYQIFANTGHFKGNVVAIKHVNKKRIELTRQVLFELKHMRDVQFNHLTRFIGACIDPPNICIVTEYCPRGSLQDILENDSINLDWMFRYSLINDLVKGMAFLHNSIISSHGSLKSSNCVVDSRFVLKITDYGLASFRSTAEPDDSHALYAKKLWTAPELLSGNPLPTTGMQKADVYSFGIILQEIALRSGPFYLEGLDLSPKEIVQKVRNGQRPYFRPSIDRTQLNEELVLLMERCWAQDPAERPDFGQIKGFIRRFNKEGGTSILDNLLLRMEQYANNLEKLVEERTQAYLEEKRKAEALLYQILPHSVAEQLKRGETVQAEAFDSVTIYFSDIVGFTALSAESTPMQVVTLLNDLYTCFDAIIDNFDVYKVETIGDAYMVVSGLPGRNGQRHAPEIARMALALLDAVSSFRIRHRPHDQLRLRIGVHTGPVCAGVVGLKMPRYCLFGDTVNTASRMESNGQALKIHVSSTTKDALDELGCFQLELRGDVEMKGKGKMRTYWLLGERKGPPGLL
T1 sequence (P78324 whole entry, looked up, the tested form may be a part): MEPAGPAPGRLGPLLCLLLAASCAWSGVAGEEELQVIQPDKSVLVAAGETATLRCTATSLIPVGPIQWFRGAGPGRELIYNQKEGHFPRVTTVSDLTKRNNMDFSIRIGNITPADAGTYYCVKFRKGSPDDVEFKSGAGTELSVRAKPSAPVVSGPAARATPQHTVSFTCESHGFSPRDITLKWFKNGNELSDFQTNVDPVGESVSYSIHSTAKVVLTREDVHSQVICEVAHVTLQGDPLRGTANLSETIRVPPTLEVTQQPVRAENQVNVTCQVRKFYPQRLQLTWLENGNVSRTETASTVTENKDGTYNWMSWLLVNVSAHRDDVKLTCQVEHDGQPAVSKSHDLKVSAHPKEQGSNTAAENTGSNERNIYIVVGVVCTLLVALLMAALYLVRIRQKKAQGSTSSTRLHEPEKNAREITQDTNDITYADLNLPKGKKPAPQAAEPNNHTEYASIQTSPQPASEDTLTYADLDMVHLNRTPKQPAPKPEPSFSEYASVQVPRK
T1 sequence (Q08722 whole entry, looked up, the tested form may be a part): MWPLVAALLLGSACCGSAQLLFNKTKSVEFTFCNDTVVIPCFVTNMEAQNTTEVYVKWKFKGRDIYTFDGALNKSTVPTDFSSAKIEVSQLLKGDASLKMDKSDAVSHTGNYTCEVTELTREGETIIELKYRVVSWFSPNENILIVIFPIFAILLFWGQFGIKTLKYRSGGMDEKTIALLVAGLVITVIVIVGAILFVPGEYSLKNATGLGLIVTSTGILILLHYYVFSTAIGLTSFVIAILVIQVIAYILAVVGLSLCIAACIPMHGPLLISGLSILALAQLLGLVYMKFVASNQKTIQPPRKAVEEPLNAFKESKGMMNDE

In the case of `CCC1C(=O)OCC1Cc1cncn1C` (configuration not stated), the Potency entry in test [1], in test [2], in [3], in test [4], in [5] and in test [6] was “inactive” each time. For the same molecule, the Potency entry in test [8], in test [9], in test [10], in test [11], in test [12] and in test [13] was “inactive” throughout. Moreover, the Potency result in [14], in test [15], in test [16], in test [17], in test [18] and in [19] was “inactive” in each case. Besides, the Potency entry in test [20] was “inactive”. The outcome in [7] was inactive.
`CN1[C@@H]2CC[C@H]1CC(OC(c1ccccc1)c1ccccc1)C2` (some centres not stated): in test [1], the Potency entry was “inactive”.
Still for that read-out and setting: next, `O=C1CC[C@@H](C(=O)N2CSC[C@H]2C(=O)O)N1` ([pGlu]-[Thz]-OH): “inactive”.
As for `N=c1ccn2c(n1)O[C@H]1[C@H](O)[C@@H](CO)O[C@H]12`, the Potency result in [1], in [2], in test [3], in [4], in test [5] and in test [6] was “inactive” throughout. The Potency result in test [8] and in test [9] was “inactive” each time. In [7], the outcome was inactive.
As for `CO/N=C(\C(=O)N[C@@H]1C(=O)N2C(C(=O)O)=C(COC(C)=O)CS[C@H]12)c1csc(N)n1` (stereo in doubt), the Potency result in test [1] was “inactive”.
The same measure, in the same setting: with `O=C(O)COc1ccc(C(=O)c2cccs2)c(Cl)c1Cl` the entry was “inactive”.
Take `C=CC(N)CCC(=O)O` (configuration not stated): the Potency entry in test [1], in test [2], in test [4], in test [5], in test [6] and in [8] was “inactive” each time. Moreover, in test [9], the Potency result is “inactive”. Further, in test [7], the outcome was inactive.
As to `CC[C@H]1OC(=O)[C@H](C)[C@@H](O[C@H]2C[C@@](C)(OC)[C@@H](O)[C@H](C)O2)[C@H](C)[C@@H](O[C@@H]2O[C@H](C)C[C@H](N(C)C)[C@H]2O)[C@](C)(O)C[C@@H](C)C(=O)[C@H](C)[C@@H](O)[C@]1(C)O`, in test [1], the Potency result was “inactive”.
Still for that read-out and setting: next, `CCCCCC[C@@H](O)C/C=C\CCCCCCCC(=O)O`: “inactive”; `CC(=O)O[C@H]1C[C@@]2(C)[C@@H](C[C@@H](O)[C@H]3[C@@]4(C)CC[C@@H](O)[C@@H](C)[C@@H]4CC[C@@]32C)/C1=C(\CCC=C(C)C)C(=O)O`: “inactive”.
For the molecule `COc1ccc(/C=C/C(=O)Nc2ccccc2C(=O)O)cc1OC`, the Potency result in test [1], in [5], in test [6], in [8] and in test [9] was “inactive” each time. Further, the Potency is 1.85 µM (active) in [2], 9.53 µM (active) in test [3] and 3.69 µM (active) in test [4].
